Results reported in PubChem BioAssay AID1159580 (chemical genetic matrix, 2015).
About 2,000 (36%) of roughly 5,500 compounds were called active. Roughly 18% stayed inconclusive and do not appear here. The list shows a part of the results. Values without a mark were called inactive. Cut-off read from the data, not from the text of the source: active = normalized growth mostly below about 0.91 (no sharp cut-off); inconclusive = no clear call, values can overlap the other calls; inactive = mostly above about 0.92.

Experiment: chemical genetic growth profiling, strain panel (AID 1159580);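 note: tested at 20 µM; growth read once vehicle control cultures reached saturation at 30 °C; 1 = growth at the plate median or of vehicle wells; lower values mean less growth of the strain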
Settings: S. cerevisiae deletion strains, growth OD

Q: For `CCOc1ccc(C(=O)c2cc(O)c(OC)c(OC)c2O)cc1`, which normalized growth (locus YJR066W, strain TOR1, active compounds read low) is on record?
A: Its normalized growth is 0.882.

Q: And the normalized growth (locus YJR075W, strain HOC1, active compounds read low)?
A: The normalized growth was 1.

Q: And the normalized growth (locus YKL009W, strain mrt4, active compounds read low)?
A: The normalized growth was 1.02.

Q: And the normalized growth (locus YKL068W, active compounds read low)?
A: Its normalized growth is 0.988.

Q: What about the normalized growth (locus YKL085W, strain MDH1 (second series), active compounds read low) of the same compound?
A: The normalized growth was 0.985.

Q: And the normalized growth (locus YKL085W, strain MDH1, active compounds read low)?
A: The normalized growth was 0.985.

Q: And the normalized growth (locus YKL160W, strain elf1, active compounds read low)?
A: Its normalized growth is 0.966.

Q: And the normalized growth (locus YKL190W, strain CNB1, active compounds read low)?
A: The normalized growth was 1.01.

Q: What about the normalized growth (locus YKR001C, strain vps1, active compounds read low) of the same compound?
A: The normalized growth was 0.959.

Q: And the normalized growth (locus YKR026C, strain gcn3, active compounds read low)?
A: The normalized growth was 0.997.

Q: And the normalized growth (locus YKR091W, strain srl3, active compounds read low)?
A: The normalized growth was 0.999.

Q: And the normalized growth (locus YLL001W, strain dnm1, active compounds read low)?
A: The normalized growth was 0.989.

Q: And the normalized growth (locus YLL026W, active compounds read low)?
A: The normalized growth was 1.01.

Q: What about the normalized growth (locus YLL041C, strain sdh2, active compounds read low) of the same compound?
A: Its normalized growth is 1.

Q: And the normalized growth (locus YLR027C, strain aat2, active compounds read low)?
A: The normalized growth was 0.99.

Q: What about the normalized growth (locus YLR039C, strain RIC1, active compounds read low) of the same compound?
A: The normalized growth was 0.871.

Q: And the normalized growth (locus YLR058C, strain SHM2, active compounds read low)?
A: The normalized growth was 1.03.

Q: And the normalized growth (locus YLR102C, strain apc9, active compounds read low)?
A: Its normalized growth is 1.01.

Q: What about the normalized growth (locus YLR113W, strain HOG1, active compounds read low) of the same compound?
A: Its normalized growth is 0.844 (active).

Q: And the normalized growth (locus YLR221C, strain rsa3, active compounds read low)?
A: The normalized growth was 0.984.

Q: What about the normalized growth (locus YLR258W, strain gsy2, active compounds read low) of the same compound?
A: The normalized growth was 0.989.

Q: And the normalized growth (locus YLR262C, strain YPT6 (second series), active compounds read low)?
A: The normalized growth was 0.341 (active).

Q: And the normalized growth (locus YLR262C, strain YPT6, active compounds read low)?
A: Its normalized growth is 0.625.

Q: And the normalized growth (locus YLR268W, strain sec22, active compounds read low)?
A: Its normalized growth is 0.974.

Q: What about the normalized growth (locus YLR320W, strain mms22, active compounds read low) of the same compound?
A: Its normalized growth is 0.852 (active).

Q: And the normalized growth (locus YLR330W, strain CHS5, active compounds read low)?
A: Its normalized growth is 1.

Q: What about the normalized growth (locus YLR342W, strain FKS1 (second series), active compounds read low) of the same compound?
A: The normalized growth was 0.952.

Q: What about the normalized growth (locus YLR342W, strain FKS1, active compounds read low) of the same compound?
A: Its normalized growth is 0.995.

Q: What about the normalized growth (locus YLR357W, strain rsc2, active compounds read low) of the same compound?
A: Its normalized growth is 1.02.

Q: What about the normalized growth (locus YLR370C, strain arc18, active compounds read low) of the same compound?
A: The normalized growth was 0.994.

Q: What about the normalized growth (locus YLR371W, strain rom2, active compounds read low) of the same compound?
A: Its normalized growth is 0.963.

Q: What about the normalized growth (locus YLR384C, strain iki3, active compounds read low) of the same compound?
A: The normalized growth was 0.999.

Q: What about the normalized growth (locus YLR418C, strain cdc73, active compounds read low) of the same compound?
A: Its normalized growth is 1.04.

Q: And the normalized growth (locus YML016C, strain PPZ1, active compounds read low)?
A: Its normalized growth is 1.01.

Q: And the normalized growth (locus YML032C, strain rad52, active compounds read low)?
A: The normalized growth was 1.03.

Q: And the normalized growth (locus YML120C, strain ndi1, active compounds read low)?
A: The normalized growth was 0.986.

Q: And the normalized growth (locus YML124C, strain tub3, active compounds read low)?
A: The normalized growth was 1.01.

Q: What about the normalized growth (locus YMR058W, strain fet3, active compounds read low) of the same compound?
A: The normalized growth was 0.981.

Q: What about the normalized growth (locus YMR078C, strain ctf18, active compounds read low) of the same compound?
A: The normalized growth was 1.03.

Q: What about the normalized growth (locus YMR125W, strain sto1, active compounds read low) of the same compound?
A: Its normalized growth is 1.01.

Q: What about the normalized growth (locus YMR129W, active compounds read low) of the same compound?
A: Its normalized growth is 1.

Q: And the normalized growth (locus YMR205C, strain PFK2, active compounds read low)?
A: The normalized growth was 0.932.

Q: What about the normalized growth (locus YMR223W, strain ubp8, active compounds read low) of the same compound?
A: Its normalized growth is 0.981.

Q: And the normalized growth (locus YMR231W, strain pep5, active compounds read low)?
A: The normalized growth was 0.999.

Q: What about the normalized growth (locus YMR263W, strain SAP30, active compounds read low) of the same compound?
A: The normalized growth was 0.997.

Q: And the normalized growth (locus YMR307W, strain GAS1, active compounds read low)?
A: Its normalized growth is 0.929.

Q: What about the normalized growth (locus YNL067W, strain RPL9B, active compounds read low) of the same compound?
A: The normalized growth was 1.

Q: And the normalized growth (locus YNL071W, strain lat1, active compounds read low)?
A: Its normalized growth is 0.626 (active).

Q: And the normalized growth (locus YNL183C, strain NPR1, active compounds read low)?
A: The normalized growth was 0.906.

Q: What about the normalized growth (locus YNL209W, strain ssb2, active compounds read low) of the same compound?
A: The normalized growth was 0.992.

Q: What about the normalized growth (locus YNL233W, strain BNI4, active compounds read low) of the same compound?
A: Its normalized growth is 1.

Q: And the normalized growth (locus YNL248C, strain rpa49, active compounds read low)?
A: Its normalized growth is 1.

Q: And the normalized growth (locus YNL250W, strain rad50, active compounds read low)?
A: Its normalized growth is 1.06.

Q: And the normalized growth (locus YNL271C, strain bni1, active compounds read low)?
A: Its normalized growth is 1.01.

Q: What about the normalized growth (locus YNL298W, strain CLA4, active compounds read low) of the same compound?
A: The normalized growth was 1.04.

Q: And the normalized growth (locus YNL307C, strain MCK1, active compounds read low)?
A: The normalized growth was 0.858 (active).

Q: And the normalized growth (locus YNL322C, strain KRE1 (second series), active compounds read low)?
A: Its normalized growth is 0.989.

Q: What about the normalized growth (locus YNR049C, strain mso1, active compounds read low) of the same compound?
A: Its normalized growth is 1.

Q: And the normalized growth (locus YNR052C, strain pop2, active compounds read low)?
A: Its normalized growth is 1.02.

Q: And the normalized growth (locus YOL006C, strain TOP1, active compounds read low)?
A: Its normalized growth is 1.18.

Q: What about the normalized growth (locus YOL012C, strain htz1) of the same compound?
A: Its normalized growth is 1.11.

Q: What about the normalized growth (locus YOL147C, strain pex11, active compounds read low) of the same compound?
A: The normalized growth was 1.01.

Q: What about the normalized growth (locus YOR001W, strain rrp6, active compounds read low) of the same compound?
A: The normalized growth was 0.992.

Q: What about the normalized growth (locus YOR061W, strain CKA2, active compounds read low) of the same compound?
A: Its normalized growth is 1.01.

Q: What about the normalized growth (locus YOR069W, strain VPS5, active compounds read low) of the same compound?
A: The normalized growth was 1.

Q: And the normalized growth (locus YOR070C, strain gyp1, active compounds read low)?
A: The normalized growth was 0.981.

Q: What about the normalized growth (locus YOR080W, strain dia2, active compounds read low) of the same compound?
A: Its normalized growth is 1.01.

Q: And the normalized growth (locus YOR083W, strain WHI5, active compounds read low)?
A: The normalized growth was 0.977.

Q: And the normalized growth (locus YOR106W, strain vam3, active compounds read low)?
A: The normalized growth was 0.9.

Q: What about the normalized growth (locus YOR136W, strain idh2, active compounds read low) of the same compound?
A: Its normalized growth is 1.01.

Q: And the normalized growth (locus YOR144C, strain elg1, active compounds read low)?
A: Its normalized growth is 1.01.

Q: And the normalized growth (locus YOR184W, strain ser1, active compounds read low)?
A: The normalized growth was 1.01.

Q: And the normalized growth (locus YOR231W, strain MKK1, active compounds read low)?
A: The normalized growth was 0.948.

Q: What about the normalized growth (locus YOR265W, strain rbl2, active compounds read low) of the same compound?
A: The normalized growth was 0.988.

Q: What about the normalized growth (locus YOR270C, strain vph1, active compounds read low) of the same compound?
A: The normalized growth was 0.903.

Q: And the normalized growth (locus YOR290C, strain snf2, active compounds read low)?
A: The normalized growth was 0.979.

Q: And the normalized growth (locus YOR316C, strain cot1, active compounds read low)?
A: Its normalized growth is 1.03.

Q: And the normalized growth (locus YPL051W, strain arl3, active compounds read low)?
A: The normalized growth was 0.891 (active).

Q: And the normalized growth (locus YPL078C, strain atp4, active compounds read low)?
A: Its normalized growth is 0.994.

Q: What about the normalized growth (locus YPL106C, strain sse1, active compounds read low) of the same compound?
A: Its normalized growth is 1.04.

Q: And the normalized growth (locus YPL240C, strain hsp82, active compounds read low)?
A: Its normalized growth is 0.991.

Q: And the normalized growth (locus YPL241C, strain CIN2, active compounds read low)?
A: The normalized growth was 1.01.

Q: And the normalized growth (locus YPL256C, strain CLN2, active compounds read low)?
A: The normalized growth was 0.934.

Q: And the normalized growth (locus YPR119W, strain clb2, active compounds read low)?
A: The normalized growth was 1.02.

Q: And the normalized growth (locus YPR141C, strain kar3, active compounds read low)?
A: Its normalized growth is 1.

Q: And the normalized growth (locus YPR163C, strain tif3, active compounds read low)?
A: The normalized growth was 0.953.

Q: What about the normalized growth (locus YPR167C, strain met16, active compounds read low) of the same compound?
A: The normalized growth was 1.02.

Q: And the normalized growth (strain wtn01, active compounds read low)?
A: The normalized growth was 0.992.
